Data published in publication PMC7819943, “Rice protein-binding microarrays: a tool to detect cis-acting elements near promoter regions in rice”.
Whole data set: some 39,000 sequences, median “fluorescence intensity (a.u.)” near 4,300, cut for the highest 2% near 39,000. The list comes from a sample in which the highest values are over-represented; it also holds similar and randomly drawn sequences.

molecular target: T1, OsSMF1 (Oryza sativa, UniProt Q6ZLB0 1-436); experiment: protein-binding microarray (RPBM); PBS, 2% BSA, 51.3 ng/ul salmon testes DNA, 50 uM zinc acetate, 200 nM TF, 25 C, 1 h; high values mean tight binding; conditions: protein: recombinant; tags: N-terminal polyhistidine and DsRed monomer fusion (pET32a); chain copies: 2; label: CyDye5-dUTP incorporated in the synthesized complementary strand; 3' TTTTT single-stranded linker to array surface; dsDNA, one strand shown
T1 sequence: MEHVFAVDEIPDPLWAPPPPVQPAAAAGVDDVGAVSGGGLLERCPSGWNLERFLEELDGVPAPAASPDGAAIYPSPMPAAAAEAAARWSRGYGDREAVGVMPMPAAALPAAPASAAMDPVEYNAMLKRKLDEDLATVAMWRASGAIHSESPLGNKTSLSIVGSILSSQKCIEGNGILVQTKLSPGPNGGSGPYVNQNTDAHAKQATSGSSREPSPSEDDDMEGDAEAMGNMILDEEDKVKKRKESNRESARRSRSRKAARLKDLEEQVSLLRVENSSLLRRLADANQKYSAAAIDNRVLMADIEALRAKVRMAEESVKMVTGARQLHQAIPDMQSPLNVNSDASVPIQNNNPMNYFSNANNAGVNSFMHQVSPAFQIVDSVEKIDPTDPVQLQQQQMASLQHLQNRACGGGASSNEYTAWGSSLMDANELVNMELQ
In short: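 A custom Agilent array was converted to double-stranded form by primer extension with Cy5-dUTP and blocked with 2% BSA. Protein at 200 nM in PBS with 2% BSA, salmon testes DNA and 50 µM zinc acetate was applied for 1 h at 25 °C, followed by washing. The proteins were polyhistidine–DsRed N-terminal fusions of transcription factors, expressed in E. coli BL21-CodonPlus and Ni–NTA-purified. The binding signal is per-feature fluorescence intensity (arbitrary units) from an Axon 4000B scanner.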

Q: “GCCACGGTCTCGTTGTGATGTTGTGATATTAGGTTCACTGCGGAGTCACCTAGTGCAG” was tested. Which binding signal did it give?
A: 46600 fluorescence intensity (a.u.)

Q: How did the binding signal turn out when “CGCCGCCTGCCCCTGCGCCTGCAGCCTCTGCGCCTCCTGCCGGAGTCACCTAGTGCAG” was run?
A: 3560 fluorescence intensity (a.u.)

Q: For “TGCACTATTCTATATTATATTATGCAAGTTTATTTTACGACGGAGTCACCTAGTGCAG”, which binding signal is on record?
A: 3260 fluorescence intensity (a.u.)

Q: How did the binding signal turn out when “CTTTGCCACGGCGGTCTCTCGTCCTCTTCCTCCTCTCCGCCGGAGTCACCTAGTGCAG” was run?
A: 4190 fluorescence intensity (a.u.)

Q: Which binding signal does the source give for “GATAACCGTAACTAACCGGCTTGGTCAGCAAGCCAAAGTGCGGAGTCACCTAGTGCAG” here?
A: 6310 fluorescence intensity (a.u.)

Q: Which binding signal does the source give for “AATAAGTAGTTGGTGATACGTGTTAGCCACGAGGCATATACGGAGTCACCTAGTGCAG” here?
A: 4020 fluorescence intensity (a.u.)

Q: “TTCTCTCCGTCTTCCTCCAGCACTGAATTTGTCGCTGGCGCGGAGTCACCTAGTGCAG” was tested. Which binding signal did it give?
A: 64900 fluorescence intensity (a.u.)

Q: How did the binding signal turn out when “TCTGTAGTAGTCATCATCACCTAGGTGCCTACCCTTTTGACGGAGTCACCTAGTGCAG” was run?
A: 3280 fluorescence intensity (a.u.)

Q: Which binding signal does the source give for “CGTCTCGCCGGAGCGTTGACGAGGACCTCTCTACTCTTCACGGAGTCACCTAGTGCAG” here?
A: 3680 fluorescence intensity (a.u.)

Q: How did the binding signal turn out when “CTCGCTGCTTCGCCCGCCACGTCACCCTCCTCCTCCTCCCCGGAGTCACCTAGTGCAG” was run?
A: 62000 fluorescence intensity (a.u.)

Q: With “AAGTCTGCAGTTGCACTGGGAGTTGACAAAGAAGATGACGCGGAGTCACCTAGTGCAG” as the sequence, how does the binding signal read?
A: 3550 fluorescence intensity (a.u.)

Q: How did the binding signal turn out when “CGCCACCGTCACCGACCGCGCGCGCACGCACGCACACTCCCGGAGTCACCTAGTGCAG” was run?
A: 3390 fluorescence intensity (a.u.)

Q: How did the binding signal turn out when “GGCCAGCCGTGTAGGCGGAGGCACCACTCGGCGGCGACGGCGGAGTCACCTAGTGCAG” was run?
A: 49900 fluorescence intensity (a.u.)

Q: “CCAATTCACTCCACCATACTGTTGGCACCTATGATAGAACCGGAGTCACCTAGTGCAG” was tested. Which binding signal did it give?
A: 3430 fluorescence intensity (a.u.)

Q: “GAGCGCGAGCTGCTCTCCTCTCCTCCCGCCCCGCGTCGCCCGGAGTCACCTAGTGCAG” was tested. Which binding signal did it give?
A: 11500 fluorescence intensity (a.u.)

Q: How did the binding signal turn out when “TCCAGATCTTGGCGCCGCCGGATCCCGTCAGTCTCCACAACGGAGTCACCTAGTGCAG” was run?
A: 48300 fluorescence intensity (a.u.)

Q: With “CGGCACCACCAGTTGTCCGGCATGCGATGTGGTACCGAGACGGAGTCACCTAGTGCAG” as the sequence, how does the binding signal read?
A: 49300 fluorescence intensity (a.u.)

Q: Which binding signal does the source give for “ATAGTGGTTTTGGCTGACGTGGCGCCTACGTGGCTAATTTCGGAGTCACCTAGTGCAG” here?
A: 19600 fluorescence intensity (a.u.)

Q: For “GGATCGAAACTTGTGTTAAACACGTCAACTTCATGCATCTCGGAGTCACCTAGTGCAG”, which binding signal is on record?
A: 3310 fluorescence intensity (a.u.)

Q: How did the binding signal turn out when “CCACAAACCAAACCAACCCAAGATATCCTGATGAACCAAACGGAGTCACCTAGTGCAG” was run?
A: 35300 fluorescence intensity (a.u.)

Q: How did the binding signal turn out when “AATCGCGAGATATCCACGTGAGATTGCGCAGCGAGACGCGCGGAGTCACCTAGTGCAG” was run?
A: 5140 fluorescence intensity (a.u.)

Q: Which binding signal does the source give for “GCAATTCACTCCAGTTCACTTTGCCAGCTTGTCTCTCTGACGGAGTCACCTAGTGCAG” here?
A: 3520 fluorescence intensity (a.u.)

Q: With “CTCTCCTCCTTTCTTCTCCAAGTCAACAGTTCCTACGCTACGGAGTCACCTAGTGCAG” as the sequence, how does the binding signal read?
A: 3360 fluorescence intensity (a.u.)

Q: How did the binding signal turn out when “AGATGATCTAGGCGTGCGTGCATGCATGCGTGGCCCGCCACGGAGTCACCTAGTGCAG” was run?
A: 4340 fluorescence intensity (a.u.)

Q: For “AACTGCAGCAATATCACTCCCTCCAAATCAGCACATGCATCGGAGTCACCTAGTGCAG”, which binding signal is on record?
A: 3560 fluorescence intensity (a.u.)

Q: “ATGCTAACCAACTAAAATACTTTTCCATGTACCTTACAAGCGGAGTCACCTAGTGCAG” was tested. Which binding signal did it give?
A: 60000 fluorescence intensity (a.u.)

Q: How did the binding signal turn out when “CAATTTAATGCTACTTATCTCACATGATGTCTTGGATGTTCGGAGTCACCTAGTGCAG” was run?
A: 3980 fluorescence intensity (a.u.)

Q: For “TACGTTGAATATTACCCTCTTGATGACTTGACTAATTTTACGGAGTCACCTAGTGCAG”, which binding signal is on record?
A: 3880 fluorescence intensity (a.u.)

Q: Which binding signal does the source give for “CCTTGCCGCCGGCCAATTTATTGACTCACCGAGAAGTTTGCGGAGTCACCTAGTGCAG” here?
A: 5600 fluorescence intensity (a.u.)

Q: Which binding signal does the source give for “AACATATTAGAATATCGGTCTTAAATTAAATCCCATATAACGGAGTCACCTAGTGCAG” here?
A: 29100 fluorescence intensity (a.u.)

Q: “CTATATATGTGACGCTGACGTTCCTCATCTCCCAAGCTGCCGGAGTCACCTAGTGCAG” was tested. Which binding signal did it give?
A: 7040 fluorescence intensity (a.u.)

Q: Which binding signal does the source give for “TCCCGATCGACGCGTGCATGGCGGCGAGCCTTCTGTCCCACGGAGTCACCTAGTGCAG” here?
A: 3330 fluorescence intensity (a.u.)

Q: “ATAGCATCCTGTACACTCAAGTCATCCCTGACACACACACCGGAGTCACCTAGTGCAG” was tested. Which binding signal did it give?
A: 3850 fluorescence intensity (a.u.)

Q: “GCGGTCGGGCCGGCCCAGGAAATACCAGGCGACGTGGCGGCGGAGTCACCTAGTGCAG” was tested. Which binding signal did it give?
A: 8410 fluorescence intensity (a.u.)

Q: “AAATGCTGACTGGACTGCCACGTGTACGCCACGTAGACCACGGAGTCACCTAGTGCAG” was tested. Which binding signal did it give?
A: 45400 fluorescence intensity (a.u.)

Q: Which binding signal does the source give for “TCATCCCCTGATCGTCATCAGCATTCTCACCGTCGGCGCTCGGAGTCACCTAGTGCAG” here?
A: 4690 fluorescence intensity (a.u.)

Q: “GTTATATCTCACGTGTCAAAATTCCTATGATTTTCAGTAACGGAGTCACCTAGTGCAG” was tested. Which binding signal did it give?
A: 4700 fluorescence intensity (a.u.)

Q: “GGAGTATCCATGCCAGCTAAGCGAGTTGTACAAGGCAAGCCGGAGTCACCTAGTGCAG” was tested. Which binding signal did it give?
A: 5690 fluorescence intensity (a.u.)

Q: For “GCGTGGCCACATCAGCCTCCTCTCTCCCTTCCTCATCTCTCGGAGTCACCTAGTGCAG”, which binding signal is on record?
A: 14700 fluorescence intensity (a.u.)

Q: Which binding signal does the source give for “ACGTCTCCTCCTCCTCCACGTCAAACCACAATCCAACCAACGGAGTCACCTAGTGCAG” here?
A: 5400 fluorescence intensity (a.u.)

Q: With “GAAACTCTAAATCTGCCATTACCCCAAGTACATCATTAGTCGGAGTCACCTAGTGCAG” as the sequence, how does the binding signal read?
A: 3310 fluorescence intensity (a.u.)

Q: For “TAAACAGGGCCCTACTGTCATCACGTCGATGTTGAGTTTACGGAGTCACCTAGTGCAG”, which binding signal is on record?
A: 4070 fluorescence intensity (a.u.)

Q: For “CCATCTCGGCCCATGAGGATGCTGACGTCACCGCGTCGTCCGGAGTCACCTAGTGCAG”, which binding signal is on record?
A: 42700 fluorescence intensity (a.u.)
